Measured values published in the supplement of paper PMC11417369.
± gives the standard deviation of the averaged measurements. In all, about 25,000 sequences were measured (“ln(normalized median fluorescence intensity)”: median about 8.6, highest 2% from about 10 on). Many of the other results were omitted from the sample, so the highest values are more common in it than they were.

Tested on: PfAP2-EXP AP2 domain (GST-tagged)
Test: gcPBM binding intensity (ln(normalized median fluorescence intensity)); higher = stronger DNA binding
Outline: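 For binding intensity, the highest Masliner-normalised natural-log median intensity across replicate spots of either probe orientation was taken. Protein bound to the array was stained with Alexa488 anti-GST antibody and scanned at 488 nm. The protein, GST-tagged P. falciparum DNA-binding domains from E. coli at about 25 μg on average, had been applied for 1 h to an Agilent 4 × 180k array of primer-extended double-stranded 36-bp intergenic genomic probes and negative controls.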

| Sequence | gcPBM binding intensity (ln) |
| --- | --- |
| TCCCTAGTATACCTTAGTACATATATTATTTTGCAC [XGTACX_site2174] | 8.98 ± 0.11 |
| AATACGTTTATATATTGTACGTTATATATATATATA [XGTACX_site7452] | 9.91 ± 0.33 |
| AATATAATATACATATGTACATATATATATATATAT [XGTACX_site8218] | 10 ± 0.32 |
| TTTTAAAATATATTTGTATATATATATATATATATA [XGTACX_negctrl_site536] | 10.4 ± 0.35 |
| TCATAAATATGAAAAAGTACAAAGGTAGATTTTGAA [XGTACX_site4535] | 8.48 ± 0.3 |
| ATACTTTTATTTTTGGTGCATATATCATGTAGACGT | 9.025 ± 0.035 |
| ATATATATATATATATGTACATATGTCAACTGTCTA [XGTACX_site8636] | 10.3 |
| TAAACAGACATATAAACACACATATAAACAGACATA [CACACA_site7214] | 8.69 ± 0.56 |
| AACACATACAGATATGCACACATTTTATTCCATTAT [CACACA_site5565] | 8.84 ± 0.34 |
| AATGATTTTGATTAACGTACGTACAAATATATATAT [XGTACX_site6604] | 9.31 ± 0.057 |
| AAACATATATACATATGTACATATATACATATATGT [XGTACX_site5779] | 8.4 ± 0.26 |
| TTGCCTTAAAAAGGAACACACATGCTTTTTTTAGTT [CACACA_site938] | 8.37 ± 0.45 |
| TACGTGAAATTATATACACACATAAATATGTCTGTA [CACACA_site3122] | 8.16 ± 0.36 |
| AAAGTAAAAGAAAGCACACACACATGGATTTATGTA [CACACA_site5997] | 8.53 ± 0.49 |
| GTACAAAAAAAAATAAAATACATATATATATATATA [GTGCAC_negctrl_site364] | 10.1 ± 0.41 |
| ATCAAAGATAAATTTACACACATATAAATATAAATA [CACACA_site7409] | 8.44 ± 0.56 |
| TATATATATATATGTACACACACACCGATAAATAAA [CACACA_site8041] | 10.21 ± 0.085 |
| TTTTTGTTATTATGTGTGCACATATATATATATATA | 10.3 ± 0.4 |
| CATTTATATATATACACACACACAAAAAAAAAAAAA [CACACA_site2645] | 8.44 ± 0.49 |
| GTTATATTTAAAATAGTGCAATAAAAATAATAATAT | 8.89 ± 0.2 |
| ACATACATATATATACGTACATATATATTTATATAT [XGTACX_site5799] | 8.75 ± 0.34 |

| Sequence | gcPBM binding intensity (ln) |
| --- | --- |
| TTATTTTCCCTTTGTGCATGCAGTTTACTTTTTGTG [TGCATGCA_site993] | 10.4 ± 0.64 |
| CACACCCACAAAAACACACACAAAGGTGTTCTTATA [CACACA_site1293] | 9.43 ± 0.64 |
| TTTTTATTGTTATAGTTATAATATATTATTTGATTA [XGTACX_negctrl_site27] | 8.44 ± 0.4 |
| ATTTTATTTTTTCACACACACATATATATATATATA [CACACA_site3334] | 10.2 ± 0.32 |
| ATTATACTTTCCATTCGTACATATATAAATAAATAA [XGTACX_site6245] | 8.93 ± 0.35 |
| AGTATATATACACAAGGGGAATACATATACAAAATT [TGCATGCA_negctrl_site244] | 8.89 ± 0.39 |
| GGCATACACGAACACACACACACACGCACATATATA [CACACA_site6426] | 8.96 ± 0.52 |
| AAGAAAAGCAAACAAGTGCATAATAACAAAAAAAAT [GTGCAC_site9725] | 9.13 ± 0.46 |
| TACATATATAAAAAAACACACACATATATATATATA [CACACA_site8315] | 10.1 ± 0.46 |
| TACACCCACCCACATACACACACATACACATATATA [CACACA_site8503] | 9.33 ± 0.71 |
| TTTTTTATTTTAAAAACATGCATAAAATATAATAGT [TGCATGCA_site762] | 8.94 ± 0.42 |
| TAAATTAATAAAAAGTGTACATAATATACATATATA [XGTACX_site8604] | 8.62 ± 0.33 |
| TACAATTTTTTAAATGCACACAAAAGGAATAAATAA [CACACA_site8075] | 8.78 ± 0.16 |
| TATATATATATATATGCATGTACATATATTTGTTAT [TGCATGCA_site379] | 10.3 ± 0.17 |
| GATGTGATGTATTTGGTATTTTTCGATGTTGGTAGG [CACACA_negctrl_site355] | 8.79 ± 0.73 |
| TCCATATTTGTTCACACACACACATATTTATATATA [CACACA_site3570] | 8.84 ± 0.42 |
| ATTTTTTTCTTTTCTTTTTTCTTTTTTTTTTTTGGT [CACACA_negctrl_site1146] | 8.35 ± 0.61 |
| ACCATACATACATACACACACACACCCATATATATA [CACACA_site2917] | 8.94 ± 0.45 |
| TATGATTTTTATATATGTACGTATGGTGTTTTACAA [XGTACX_site6100] | 8.8 ± 0.42 |
| ACACATATATATTATTATTATATAATATATATATAT [CACACA_negctrl_site1545] | 9.21 ± 0.15 |
| GATCTTTAAATTTATTGTACATAAATGTATATGTTA [XGTACX_site1107] | 8.59 ± 0.45 |

| Sequence | gcPBM binding intensity (ln) |
| --- | --- |
| ATATATATATATATAGTGCATAAAATAAGTTTCTAA | 10.2 ± 0.28 |
| AAATTATAATATAATACACACATAAAAAAAAAATCA [CACACA_site3634] | 8.6 ± 0.43 |
| AACAGACATAGACACACACACATATATTTATTTATA [CACACA_site7571] | 8.64 ± 0.4 |
| TAATTTTTTTTAATAACACACATATATATATATATA [CACACA_site813] | 10.47 ± 0.042 |
| TTCTAGAAAACTGATCGTACAAATAAATATAGACAC [XGTACX_site2808] | 8.88 ± 0.28 |
| AAAAAAATTAAACACACACACACATATATATATATA [CACACA_site4718] | 10.1 ± 0.25 |
| AGCCTCGGGGTCATATATATATATATATATATATAT [CACACA_negctrl_site512] | 10.2 ± 0.53 |
| AATTAAATATTATAAACACACATATAGATTATTTTT [CACACA_site6538] | 8.17 ± 0.49 |
| CTTTTAAATTATTTTTGTACATAATTATATATATAT [XGTACX_site4128] | 9.4 ± 0.32 |
| AATATATTTTTTCACTGTACTTTTATTATATATACA [XGTACX_site8312] | 8.97 ± 0.36 |
| AAAAAAAAAAAAAACACACATACATACATACATATA [CACACA_site4121] | 8.55 ± 0.16 |
| TAATAATAGTAAATATGTACATATATATATATATAG [XGTACX_site4602] | 8.73 ± 0.3 |
| TTTTTTTTTTTGATGGTGCAATATATTAAATAGAAA | 8.86 ± 0.28 |
| TGAATATTTCTATATACACACATATAAATATAAATA [CACACA_site7593] | 8.26 ± 0.36 |
| TAGATAGATTAAAATACATGCATATTATTAAAAAAT [TGCATGCA_site739] | 8.84 ± 0.13 |
| TAACATATTTTTAATACACACTTAAAAAAGTACTTA [CACACA_site4875] | 8.31 ± 0.34 |
| AAATATATAATACATATGTAATATGCATATATATAT [GTGCAC_negctrl_site450] | 9.72 ± 0.16 |
| GTTGTAAAAAGAAAATGTACGTAATAAATATATATA [XGTACX_site3081] | 8.93 ± 0.38 |
| CATTCTACAATAAAAAGTACATATATATATTATATA [XGTACX_site921] | 8.43 ± 0.34 |
| ATATATATATATATATGTACATATGTATGTGTTTGT [XGTACX_site397] | 9.93 ± 0.42 |
| TTTATATTTATATAAATATAATATATATGAATTATA [XGTACX_negctrl_site466] | 8.19 ± 0.51 |
